The text below walks through data of PubChem BioAssay AID1851 (National Center for Advancing Translational Sciences (NCATS), 2009).

SMILES strings stand for the structures. Hit rate of the full screen: of about 16,000 compounds, about 5,100 (32%) were called active. Inconclusive results (about 25%) are left out. Calls come from the whole dose curve; as a rule, active = well fitted curve in the direction sought with a large enough effect; inconclusive = small, poorly fitted or top-dose-only effect, or effect the other way; inactive = no such curve, though single readings can be large or run the other way. This is one part of the list.
% is set by controls: 0 for no effect and ±100 for the full control effect.

Cytochrome P450 3A4 (Homo sapiens), sequence (P08684 whole entry, looked up): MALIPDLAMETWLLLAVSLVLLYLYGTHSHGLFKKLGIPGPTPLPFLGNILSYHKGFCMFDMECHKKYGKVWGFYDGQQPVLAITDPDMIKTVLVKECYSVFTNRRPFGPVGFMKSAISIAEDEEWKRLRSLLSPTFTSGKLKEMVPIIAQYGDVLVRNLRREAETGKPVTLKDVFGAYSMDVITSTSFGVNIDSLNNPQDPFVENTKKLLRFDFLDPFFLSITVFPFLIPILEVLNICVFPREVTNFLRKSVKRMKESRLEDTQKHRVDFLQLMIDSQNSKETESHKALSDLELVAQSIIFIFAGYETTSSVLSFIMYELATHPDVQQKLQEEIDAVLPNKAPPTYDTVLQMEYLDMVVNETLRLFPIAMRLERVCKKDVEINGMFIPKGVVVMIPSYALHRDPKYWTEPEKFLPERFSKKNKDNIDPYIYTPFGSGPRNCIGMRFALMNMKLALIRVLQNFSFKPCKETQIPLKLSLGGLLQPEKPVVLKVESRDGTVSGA

The assay has as its target Cytochrome P450 3A4 (Homo sapiens) (UniProt P08684). Nature of the assay: Cytochrome panel assay with activity outcomes. The conditions noted are these: recombinant CYP, pro-luciferin dealkylation, luminescence, p450-cyp3a4; series mostly up to 57.1 µM.
Consider `O=C(O)c1ccccc1OP(=O)(O)O`, for which the AC50 entry is “inactive”. Same read-out and setting: the value for `O=c1cnc2cnc(Nc3ccccc3)nc2n1Cc1cccs1` was 15.8 µM (active); that for `CCOc1ccc(CCNC(=O)C2CCN(S(=O)(=O)CC)CC2)cc1OCC` was 7.08 µM (active). Turning to `O=C(O)c1cc(=O)cc(C(=O)O)[nH]1`, the AC50 entry is “inactive”. The same measure, in the same setting: with `Clc1ccccc1-c1nc(NCCN2CCOCC2)c2ccccc2n1` the figure was 15.8 µM (active). Turning to `C/C(CCN1CCCc2nc(C)c(C)cc21)=N\O[C@@H](C)CN1CCCCc2nc(C)c(C)cc21`, the AC50 is 3.98 µM (active).

Consider `COc1cc2ccc(=O)oc2cc1O`, for which the activity, negative = inhibition was -6.97% [at 25.6 µM] (inactive). `COC(=O)[C@@H]1CC[C@H](C)[C@@H](c2ccc(C)cc2)N1C(=O)c1ccc(/C=N\O[C@@H]2O[C@H](COC(C)=O)[C@H](OC(C)=O)[C@H](OC(C)=O)[C@H]2OC(C)=O)cc1`: the activity, negative = inhibition is -14.4% [at 11.4 µM] (inactive). In the case of `CCOc1ccc(NC(=S)NC(=O)/C=C/c2ccc(OC)c(OC)c2)c([N+](=O)[O-])c1`, the AC50 result is “inactive”.

Take `Cc1ccc(NS(=O)(=O)c2cc(C(=O)NCc3ccccn3)ccc2Cl)cc1`: the AC50 is 3.98 µM (active). Still for that read-out and setting: the value for `CN(C)c1ncc2nc(-c3ccc(Cl)cc3)c(=O)n(C[C@H]3CCCO3)c2n1` was “inactive”. `CC(C)=CC(=O)Nc1nnc(C(C)C)s1`: the activity, negative = inhibition was 15.7% [at 2.29 µM] (inactive).

With `Cc1ccc(CNC(=O)C2(NC(=O)Nc3ccc(C)cc3)CCCCC2)cc1`, the AC50 was 2.51 µM (active). `CCc1ccc(-c2ccc(C(=O)C(F)(F)F)[nH]2)cc1`: the AC50 entry was “inactive”. The same measure, in the same setting: the value for `COc1ccc(NC(=O)N(C2CCCCC2)C(C)c2cccnc2)c(OC)c1` (stereo not given) was 10 µM (active). Still for that read-out and setting: with `O=c1c2c(-c3cccs3)csc2[nH]c(=S)n1-c1ccccc1` the figure was 14.1 µM (active); with `CC(C)CC(=O)Nc1ccccc1-c1nnn(CC(=O)N2CCc3ccccc3C2)n1`, “inactive”. Same read-out and setting: with `CC(=O)NCCNc1cc(-c2ccccc2C)ncn1` the entry was “inactive”. For the molecule `O=C(OCC#CCSc1nnc(-c2cccc3ccccc23)o1)c1ccco1`, the AC50 is 7.94 µM (active). Same read-out and setting: with `NCCCCCCCCCCN` the entry was “inactive”.

Take `CCCN(/C=N/c1sc2c(c1C#N)CCCCC2)CCC`: the AC50 is 7.94 µM (active). On the same count and under the same terms, the value for `COc1cccc(Cn2c(=O)c(-c3ccccc3)nc3cnc(N(C)C)nc32)c1` was 6.31 µM (active).

Take `CCC(=O)NC(NC(=O)CC)C(Cl)Cl`: the AC50 entry was “inactive”.

Regarding `Cc1nc2ncnn2c(C)c1CCC(=O)NC(C)c1ccc2c(c1)OCCO2` (stereo not given), the AC50 was 15.8 µM (active). As for `COc1cccc2cc(NC(=O)C3CCCCC3)c(=O)oc12`, the AC50 entry was “inactive”. As for `O=C(O)c1cc(-c2ccc(-c3ccccc3)cc2)nc2cc3ccccc3cc12`, the activity, negative = inhibition is 2.43% [at 11.4 µM] (inactive).

For the molecule `O=C(NNC(=S)NC(=O)c1cccnc1)c1ccccc1`, the activity, negative = inhibition was 1.97% [at 2.29 µM] (inactive). For `Cc1nc2ccccc2nc1SCC(=O)N1CCC(C)CC1`, the activity, negative = inhibition is 3.87% [at 2.29 µM] (inactive). Regarding `CCCNC(=O)Nc1ccc2c(c1)nc(C)n2C`, the AC50 entry is “inactive”. As for `COCc1nnc(NC(=O)CSc2ccc(C)cc2)s1`, the activity, negative = inhibition was -22.6% [at 11.4 µM] (inactive).

Consider `CS(=O)(=O)Nc1ccc(Nc2c3ccccc3nc3ccccc23)cc1`, for which the activity, negative = inhibition is -25.8% [at 11.4 µM] (inactive). Turning to `COCCNC(=O)c1cn(Cc2c(F)cccc2Cl)nn1`, the AC50 result was “inactive”. The same measure, in the same setting: the value for `CCCSc1nc(C)cc(C)c1C(N)=O` was “inactive”. Same read-out and setting: with `COc1ccc(COc2ccsc2C(=O)Nc2ccc(Cl)c(Cl)c2)cc1` the figure was 7.08 µM (active).

Turning to `CN(C)[C@H]1C(=O)C(C(=O)NCN2CCCC2)=C(O)[C@]2(O)C(=O)C3=C(O)c4c(O)cccc4[C@](C)(O)[C@H]3C[C@H]12`, the activity, negative = inhibition is -6.5% [at 11.4 µM] (inactive). Take `O=c1oc2c(Cl)cc(Cl)cc2cc1-c1nnc(Nc2ccccc2F)s1`: the AC50 result is “inactive”. On to `CC(=O)NCCNc1ncncc1-c1ccccc1C(F)(F)F`, for which the AC50 is 1 µM (active). The same measure, in the same setting: with `O=C(NOC(=O)c1cc(Br)ccc1Cl)c1cccs1` the entry was “inactive”. The same measure, in the same setting: the value for `CC(C)(C)N1C(=O)[C@H]2[C@H]3[C@H](O)[C@H](O)C/C(=N/OC[C@@H](O)COCc4ccco4)[C@@H]3CC[C@@H]2C1=O` was 5.01 µM (active). Turning to `CCN1C(=O)[C@H]2[C@H]3[C@H](O)[C@H](O)C/C(=N/OCC(C)C)[C@H]3CC[C@@H]2C1=O`, the activity, negative = inhibition is 19.2% [at 11.4 µM] (inactive). The same measure, in the same setting: with `Cc1ncc(COP(=O)(O)O)c(C)c1O` the figure was -9.44% [at 11.4 µM] (inactive). Take `CC(=O)OC[C@@H]1O[C@@H](O/N=C2/C[C@@H](O)[C@@H](O)[C@@H]3[C@@H]4C(=O)N([C@@H](C)c5ccccc5)C(=O)[C@H]4CC[C@@H]23)[C@H](OC(C)=O)[C@H](OC(C)=O)[C@@H]1OC(C)=O`: the activity, negative = inhibition is -21% [at 11.4 µM] (inactive). `COc1ncc2ncc(=O)n(C3CC3)c2n1`: the AC50 entry is “inactive”. Same read-out and setting: with `COc1ncc2nc(-c3cn(C)c4ccccc34)c(=O)n(C)c2n1` the figure was 5.01 µM (active); with `O=C(NC(=S)Nc1cccc(Cl)c1N1CCCC1)c1ccc(-c2cccc([N+](=O)[O-])c2)o1`, 4.47 µM (active). The same measure, in the same setting: with `O=C(O)COC(=O)Cc1ccccc1Nc1c(Cl)cccc1Cl` the entry was “inactive”; with `O=C1OC2CC3CC1CC(O)(C3)C2` (stereo not given), “inactive”.

For the molecule `C[N+]1(CC(=O)OCCCc2ccccc2)CCOCC1`, the AC50 result was “inactive”.

For the molecule `Cc1cccc(C)c1-n1c(SCC(=O)NCc2ccco2)nc2ccccc2c1=O`, the AC50 was 3.98 µM (active). On to `CN1CCN(NC(=O)CN2C(=O)/C(=C/c3c(Cl)cccc3Cl)SC2=S)CC1`, for which the AC50 is 14.1 µM (active). For the molecule `COc1ccc(Cn2c(SCc3ccccc3C)nc3cc(OC)c(OC)cc3c2=N)cc1`, the AC50 was 8.91 µM (active). On the same count and under the same terms, the value for `CN1C(=C2C(=O)OC(C)(C)OC2=O)Sc2ccccc21` was “inactive”.

Regarding `CC(=O)NCCNc1cc(-c2ccccc2CN(C)C)ncn1`, the AC50 entry is “inactive”. `Nc1ncnc2c1ncn2CCCCC(=O)O`: the activity, negative = inhibition was -8.48% [at 11.4 µM] (inactive). Turning to `Cc1cccc(CNc2cc(-c3c(C)noc3C)ncn2)c1`, the AC50 is 5.01 µM (active). Still for that read-out and setting: with `Cc1ccc2c(c1)N(CC(=O)NC1CCCc3ccccc31)C(=O)CO2` (stereo not given) the figure was 7.08 µM (active).

In the case of `N=C(c1ccc2ccccc2c1)c1ccccc1Cc1ccccc1`, the activity, negative = inhibition is -11.9% [at 11.4 µM] (inactive).

As to `CCOC(=O)[C@H](N)/C=C(\C)CP(=O)(O)O`, the AC50 result is “inactive”. Still for that read-out and setting: with `CCOc1ccc(NC(=O)CCNS(=O)(=O)c2ccc3c(c2)c(=O)n(C)c(=O)n3C)cc1` the figure was 14.1 µM (active); with `COCCCN1C(=O)C(=O)/C(=C(/O)c2ccc(OC(C)C)c(C)c2)C1c1ccncc1` (stereo not given), “inactive”; with `COc1cccc(Cn2c(NCc3cccnc3)nc3c2c(=O)n(C)c(=O)n3C)c1`, 3.16 µM (active).

With `CN1CCN(c2ncc3nc(-c4ccccc4)c(=O)n(CCc4ccccc4)c3n2)CC1`, the AC50 result is “inactive”. On the same count and under the same terms, the value for `Cc1cc(C)c(S(=O)(=O)n2ccc(-c3ccc(OCCN(C)c4ccccn4)cc3)n2)c(C)c1` was 2.24 µM (active). Still for that read-out and setting: with `COc1cccc([C@H]2Oc3ccc(OC)cc3/C(=N\OC[C@@H](O)[C@@H]3O[C@@H]4OC(C)(C)O[C@@H]4[C@H]3O)[C@@H]2O)c1` the figure was 3.98 µM (active); with `CCOc1c(Cl)cc(C(=O)Nc2ccccc2-c2ccccc2)cc1Cl`, 14.1 µM (active).
